Values joined by “and” are separate entries in the source; they are usually repeats but may differ in a detail not shown here. Identical values can stand only once. This is part of a sample that, as a whole, favours compounds with a hit. Of some 83,000 tested, about 20% had one in any assay.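 Results are percent growth after 48 hours of single-concentration exposure. 100 means growth as in untreated cells, lower positive values show inhibition; negative values down to -100 show cell death.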 Unmarked numbers belong to inactive results. Active and inactive are the calls of the source. How the source made its calls: active means growth percent below 10; inactive means the rest.
Experiments:
Assay in all cases: NCI-60 one-dose screen, 48 h (100 = growth as untreated, 0 = no growth, -100 = all killed)
Conditions in all cases: 10 µM
RPMI-8226 leukemia = tested on: RPMI-8226 leukemia
OVCAR-8 ovarian = tested on: OVCAR-8 ovarian
OVCAR-5 ovarian = tested on: OVCAR-5 ovarian
OVCAR-4 ovarian = tested on: OVCAR-4 ovarian
SK-OV-3 ovarian = tested on: SK-OV-3 ovarian
IGROV1 ovarian = tested on: IGROV1 ovarian
OVCAR-3 ovarian = tested on: OVCAR-3 ovarian
HS 578T breast = tested on: HS 578T breast
NCI/ADR-RES ovarian = tested on: NCI/ADR-RES ovarian
T-47D breast = tested on: T-47D breast
BT-549 breast = tested on: BT-549 breast
MDA-MB-435 melanoma = tested on: MDA-MB-435 melanoma
SW-620 colon = tested on: SW-620 colon
MCF7 breast = tested on: MCF7 breast
HCT-116 colon = tested on: HCT-116 colon
HCC-2998 colon = tested on: HCC-2998 colon
KM12 colon = tested on: KM12 colon
MDA-MB-468 breast = tested on: MDA-MB-468 breast

Compound	growth (RPMI-8226 leukemia)	growth (OVCAR-8 ovarian)	growth (OVCAR-5 ovarian)	growth (OVCAR-4 ovarian)	growth (SK-OV-3 ovarian)	growth (IGROV1 ovarian)	growth (OVCAR-3 ovarian)	growth (HS 578T breast)	growth (NCI/ADR-RES ovarian)	growth (T-47D breast)	growth (BT-549 breast)	growth (MDA-MB-435 melanoma)	growth (SW-620 colon)	growth (MCF7 breast)	growth (HCT-116 colon)	growth (HCC-2998 colon)	growth (KM12 colon)	growth (MDA-MB-468 breast)
O=C(CNc1nc(-c2ccccc2)cs1)Nc1ccccc1	8.69% (active)	10%	-67.4% (active)	35%	11.2%	-7.7% (active)	-12.1% (active)	14.3%	-22.8% (active)	-15.3% (active)	-57.7% (active)	-3.84% (active)	-38.6% (active)	-59.7% (active)	3.71% (active)	-94.9% (active)	2.41% (active)	-78% (active)
O=C1Nc2ccc(Cl)cc2/C1=C/c1ccc(OCc2ccc(Br)cc2F)cc1	44.7%	5.33% (active)	70.6%	-20.5% (active)	25.1%	39.2%	0.51% (active)	-0.705% (active)	13.1%	10.1%	81.9%	60.2%	23.6%	12.1%	-10.8% (active)	77.5%	59.1%	92.6% and 48.8%
O=C(NCCCCC(c1ccc(F)cc1)c1ccc(F)cc1)NCCCc1cccnc1	-42.1% (active)	11.4%	27.9%	20.6%	23.6%	31.6%	26.5%	56.4%	12.9%	5.2% (active)	-16.4% (active)	11.9%	17.3%	13.2%	3.26% (active)	29.2%	18%	-3.04% (active)
CN1CCN(c2ccc(C(=O)/C=C/c3cc(Br)ccc3F)cc2)CC1	-24.7% (active)	64.2%	135%	59.6%	44.4%	33.1%	33.8%	95.1%	35.3%	59.8%	59.3%	1.57% (active)	-25.7% (active)	2.37% (active)	1.2% (active)	-63.2% (active)	8.8% (active)	-13.3% (active)
O=C(COc1ccc(NC(=O)Nc2ccc(Cl)cc2)cc1)N=Nc1c(O)[nH]c2ccc([N+](=O)[O-])cc12	22.3%	16.1%	69.4%	-11.6% (active)	85.2%	79.5%	-55.9% (active)	13.7%	92.6%	7.65% (active)	22.2%	17%	19.9%	-36.4% (active)	-37.8% (active)	26.3%	-46.6% (active)	-54.6% (active)
CCCCCc1ccc(S(=O)(=O)N(C(C)=O)c2cc(-c3csc(N(C)C(C)=O)n3)ccc2N2CCN(C)CC2)cc1	-24.8% (active)	41.2%	57.6%	62%	96%	68.2%	44.7%	35.7%	47.9%	30.4%	73.9%	-97.4% (active)	-77.9% (active)	-73.1% (active)	-87.8% (active)	-67.8% (active)	15.7%	20.9%
Cc1cccc2cc(-c3cc(-c4ccccc4)nc(=O)[nH]3)c(Cl)nc12	17.8%	72.8%	93%	103%	118%	101%	91.4%	89.8%	73.5%	76.7%	84.4%	99.8%	87.7%	29.3%	63.4%	102%	73.5%	83.6%
COc1ccc(OC)c(/C=N/NC(=O)c2ccc3nc(-c4ccc(Cl)cc4)[nH]c3c2)c1	37.7%	82.8%	104%	61.1%	84.9%	92.2%	89.2%	51.2%	88.8%	38.2%	74.3%	85.7%	92%	51.9%	56.9%	85.4%	76.7%	69.6%
COc1cnc2c(c1)C(=O)c1c-2n(CCCNCCO)c(=O)c2cc(OC)c(OC)cc12	4.21% (active)	30.4%	24%	47.8%	7.28% (active)	27.2%	3.13% (active)	105%	88%	10.1%	40.7%	49.7%	38.4%	5.82% (active)	1.67% (active)	30.3%	54.5%	-48.8% (active)
CN1CCc2c(sc3ncnc(N/N=C/c4cn(-c5ccccc5)nc4-c4ccc(Br)cc4)c23)C1	35.8%	4.42% (active)	48.5%	51.4%	107%	56.7%	4.8% (active)	70.1%	8.08% (active)	74.2%	83.4%	66.1%	11%	-3.07% (active)	1.25% (active)	27.1%	44.9%	16.8%
C=C(C)[C@@H]1CC[C@]2(C(=O)OC)CC[C@]3(C)[C@H](CC[C@@H]4[C@@]5(C)CC[C@H](N)C(C)(C)[C@@H]5CC[C@]43C)[C@@H]12	-30.7% (active)	-77.4% (active)	-100% (active)	-93.1% (active)	-54.8% (active)	-95.8% (active)	-78.1% (active)	-59.3% (active)	-83% (active)	-73.3% (active)	-63.6% (active)	-97% (active)	-75.6% (active)	-85.4% (active)	-98.3% (active)	-93.6% (active)	-82.3% (active)	-97.2% (active)
O=C(c1ccc(-n2c(=O)[nH]c3ccccc3c2=O)cc1)N1CCOCC1	120%	108%	102%	114%	124%	104%	108%	101%	106%	99.7%	75.6%	102%	97.1%	101%	99.2%	116%	114%	94.7%
Cc1nn(-c2ccccc2)c2ncn(CC(=O)N/N=C/c3c[nH]c4ccccc34)c(=O)c12	73.2%	89.1%	103%	83.2%	106%	106%	84.3%	72.7%	101%	83.2%	99.4%	94.9%	95.4%	68.7%	82.5%	114%	92.4%	102%
CN1C(=O)N(C)C2SC(N/N=C/c3ccccc3)=NC21 (stereo unspecified)	97.4%	97.1%	94.4%	94.6%	95.7%	64.5%	25.1%	66.1%	44.6%	69.5%	58.7%	-13.7% (active)	38.3%	41%	51.5%	81.9%	46.7%	10% (active)
O=C(c1ccc(O)cc1)C1[C@H](c2ccc(Br)cc2)[C@@H](c2ccccc2)NC12C(=O)Nc1ccc(Br)cc12 (stereo partly specified)	1.12% (active)	12%	-4.82% (active)	14.3%	13.2%	-6.01% (active)	-38.9% (active)	-6.2% (active)	-2.8% (active)	22.2%	39.3%	-25.1% (active)	-28% (active)	-18% (active)	8.14% (active)	-83.9% (active)	-24.7% (active)	-54% (active)
CC(=O)NNc1ccc2nnc(-c3ccc(Br)cc3)n2n1	91.7%	105%	102%	99.4%	81.2%	105%	104%	102%	101%	84.2%	90.2%	94.6%	102%	87.8%	101%	109%	105%	97.4%
O=C(Nc1ccc(I)cc1F)c1cc(-c2ccc(F)cc2F)ccc1O	-18.1% (active)	8.5% (active)	3.54% (active)	17.2%	-10.6% (active)	22.7%	-1.28% (active)	2.66% (active)	-8.34% (active)	-22.7% (active)	-12.5% (active)	0.752% (active)	10.1%	-12.8% (active)	17.2%	5.11% (active)	6.39% (active)	-26.8% (active)

— PubChem BioAssay (NCI)
